Source: PubChem BioAssay (several laboratories)
KLK7 zymogen act: activates the human kallikrein-7 zymogen; AID 652039; 370,000 tested, 0.9% active; P49862; purified proKLK7, EDANS-DABCYL substrate fluorescence; 100% is mature enzyme control, 0% vehicle; activation, % at 7 µM;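 active = activation above the mean of all tested compounds plus 3 SD, computed per campaign excluding outliers beyond control limits, cut at about 13% in these data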
PG9 binder: binds the HIV-1 gp120 antibody PG9 | AID 624416 | inhibition, % at 6.7 µM | 360,000 tested, 0.43% active | TR-FRET gp120-PG9 antibody binding; in the data active = inhibition above about 8.5%
PP5 primary: inhibitors of human protein phosphatase 5 (PP5); purified PP5c, OMFP substrate fluorescence; inhibition, % at 6.7 µM; 320,000 tested, 0.18% active; AID 1987;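 active = inhibition above the campaign's mean inhibition across all tested compounds plus 3 SD, cut at about 9.5% in these data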;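 note: 0% = DMSO only and 100% = 100 µM cantharidin control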
PP1 counter: PP1-alpha (human) inhibition in PP5 counter-screen; P62136; purified PP1alpha, OMFP fluorescence; inhibition, % at 6.7 µM; 320,000 tested, 0.9% active;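 active = inhibition above the mean inhibition of all tested compounds plus 3 SD, computed separately for each screening campaign, cut at about 15% in these data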
GASC-1 inh: inhibitors of human GASC-1 (JMJD2C) demethylase. Q9H3R0. inhibition, % at 2.35 µM. GST-JMJD2C(1-420) H3K9me3 demethylation, DELFIA europium. 330,000 tested, 0.069% active;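 active = more than half of a compound's replicate wells show inhibition beyond 50%, single wells judged on their own value; inconclusive = some, but no more than half, of replicates pass 50% inhibition; inactive = no replicate passes 50% inhibition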;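 note: signal counts dimethyl H3K9 product captured on neutravidin plate; 0% = median of DMSO wells and 100% = 0.3 times that DMSO median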
Target sequence (Q9H3R0 1-420 limits assumed): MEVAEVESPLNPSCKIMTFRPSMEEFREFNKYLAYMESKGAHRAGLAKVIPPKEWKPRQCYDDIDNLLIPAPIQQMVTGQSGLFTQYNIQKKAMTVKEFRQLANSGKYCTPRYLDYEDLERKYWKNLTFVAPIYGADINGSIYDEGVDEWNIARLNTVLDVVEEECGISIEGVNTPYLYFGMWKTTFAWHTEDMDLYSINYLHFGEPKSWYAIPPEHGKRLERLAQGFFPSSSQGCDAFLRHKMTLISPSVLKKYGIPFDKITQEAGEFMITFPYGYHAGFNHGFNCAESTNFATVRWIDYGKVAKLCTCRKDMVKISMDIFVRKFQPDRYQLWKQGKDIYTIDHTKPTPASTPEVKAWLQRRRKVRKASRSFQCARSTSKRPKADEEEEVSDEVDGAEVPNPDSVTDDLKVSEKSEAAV
NR1D1 modulator: modulators of human Rev-erb alpha DNA binding; P20393; 370,000 tested, 0.79% active; Rev-erbα–FITC-DNA binding, fluorescence polarization, 90 min; activity, % at 10 µM;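 active = activity above about 14%, limit read from the data; passing the limit was not always enough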;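 note: 0% = DMSO wells with 35 nM protein and 100% = DMSO wells with 750 nM protein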
proKLK7 act conf: proKLK7 activation, confirmation | activation, % at 7 µM | 3,200 tested, 68% active | purified proKLK7, EDANS-DABCYL substrate fluorescence; scaled: vehicle 0, mature enzyme 100 | shares compounds with KLK7 zymogen act;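 active = activation, as change over the incubation, above the mean of all tested compounds plus 3 SD, cut at about 13% in these data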
EDANS-DABCYL int: counter-screen for kallikrein-7 activators: EDANS-DABCYL optical interference; shares compounds with KLK7 zymogen act; EDANS-DABCYL substrate fluorescence interference, no enzyme, 4 h; solvent 0%, active enzyme control 100%; activation, % at 7 µM; 3,200 tested, 80% active; AID 686952;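 active = activation above the all-compound mean plus 3 SD, ignoring values outside control-based bounds, cut at about 4.8% in these data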;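 note: value is the 4 h activation minus the activation read at time zero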
EDANS interf: counter-screen for kallikrein-7 activators: EDANS-DABCYL interference, dose response. EC50, µM. EDANS-DABCYL peptide fluorescence interference, no enzyme. shares compounds with KLK7 zymogen act. 250 tested, 20% active;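 active = compounds that raise the fluorescence signal in this interference counterscreen, with EC50 at or below 10 µM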;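 note: intact quenched peptide substrate alone read at 355 nm excitation and 520 nm emission; signal is fluorescence gain from T0 to T4 after four hours at room temperature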
Starred values were filed as active, the others as inactive; i = inactive; ? = inconclusive; . = not tested or not shown. Sampled rows, rich in hits. Any-hit rate of the full collection: about 2.8%.

SMILES | KLK7 zymogen act | PG9 binder | PP5 primary | PP1 counter | GASC-1 inh | NR1D1 modulator | proKLK7 act conf | EDANS-DABCYL int | others
CCc1cc(=O)oc2c(CNCc3ccc(OC)cc3OC)c(O)c(Cl)cc12 | 44.1* | 1.0 | -2.8 | 1.6 | 4.7 | -6.3 | 70.4* | 66.8*
OC1c2cc(Cl)cc(Cl)c2N=C2CCCN21 (centres undefined) | 14.9* | 0.6 | . | . | . | -2.2 | 17.9* | 11.4* | EDANS interf=i
CSc1ccc(/C=C/C(=O)OCC(=O)NC2CCCC2)cc1 | 18.5* | 0.5 | . | . | . | -0.7 | -1.6 | 3.5
CSc1nc2[nH]c3c(c2c2nnnn12)CCCC3 | 14.2* | -0.5 | 2.3 | 2.3 | 25.0 | 5.8 | 7.2 | 9.8*
Cc1ccccc1S(=O)(=O)N(C)C[C@@H]1OCc2cn(nn2)CCCC(=O)N([C@@H](C)CO)C[C@H]1C | -0.3 | -0.2 | . | . | . | 3.4 | . | .
CCCOc1ccccc1N1C(=O)CC(N(O)c2ccccc2)C1=O (centres undefined) | 47.1* | -1.7 | 1.9 | 0.9 | -8.7 | -1.1 | 29.1* | 31.2*
CCOC(=O)C1CCCN(C(=O)Cn2nc(C)n3c(cc4c(OC)cccc43)c2=O)C1 (centres undefined) | 18.3* | -0.1 | -0.9 | -2.6 | -4.0 | 0.9 | 8.4 | 6.4*
CCOC(=O)[C@@]12CCCC3=C1N(CCC3)C(=O)[C@H]2CC(=O)NCC12CC3CC(CC(C3)C1)C2 | 0.4 | . | . | . | . | 1.8 | . | .
O=C(Nc1ccc(F)cc1)OC1CC2CC1[C@H]1CCCCN1[C@H]2Cc1ccccc1 (some centres undefined) | 0.3 | . | . | . | . | -1.4 | . | .
COc1ccc(/C=N/NC(=O)c2nnn(-c3nonc3N)c2-c2cccs2)cc1OC | 32.1* | -2.4 | 5.0 | -3.0 | 13.3 | -4.8 | 216.8* | 352.8*
O=C(Nc1c(-c2ccc(F)cc2)nc2ncccn12)C1CC1 | 24.8* | . | . | . | . | 1.4 | 36.1* | 37.6*
CN(C)/C=N/c1nc2nccc(-c3cccs3)n2n1 | 84.8* | 1.4 | 3.1 | 0.0 | -13.1 | -4.2 | 67.1* | 78.8*
CCN(CC)C(=O)[C@H]1C[C@H](CC(=O)NCCN2CCOCC2)C(=O)N2CCc3c([nH]c4cc(-c5ccco5)ccc34)[C@]12C | 120.4* | -0.3 | . | . | . | -5.0 | 148.5* | 194.5*
COc1ccccc1CCn1cnc(-c2cccc(F)c2)c1C(C)C | 0.0 | -0.1 | . | . | . | -5.8 | . | .
CCCN(CCC)CCNC(=O)c1cc2c(=O)n(C)c3ccccc3c2n1C | 0.9 | -0.1 | 3.0 | -12.3 | -10.9 | -0.2 | . | .
CSc1ccc(/C=C/C(=O)N2CCCN(C)CC2)cc1 | 16.9* | -1.0 | 1.5 | -5.4 | 1.8 | -0.6 | 3.3 | 5.9*
Cc1ccc(NC(=O)[C@H]2CC(=O)O[C@@H]2c2ccccc2)cc1C | -0.4 | . | . | . | . | 1.1 | . | .
CC(C)C[C@H]1COc2cccc(N3CCCC3)c2S(=O)(=O)N1C | 0.6 | . | . | . | . | -0.5 | . | .
Cc1ccc(-c2csc3nc4ccc(C(=O)NCCO)cc4c(=O)n23)cc1 | 15.8* | 0.9 | 1.4 | 4.2 | -5.8 | 4.4 | -31.8 | -35.5
Cc1ccc(-c2cc(C(=O)NN3CCOCC3)c3cc(Br)ccc3n2)o1 | 51.9* | 2.1 | 0.1 | -0.1 | 8.2 | -0.1 | -185.4 | -136.7
O=c1oc2c(CN3CCOCC3)c(O)ccc2c2ccccc12 | 1.1 | 1.4 | 3.5 | 0.0 | -0.1 | -8.4 | . | .
COc1ccc(Br)cc1S(=O)(=O)NCCN1CCOCC1 | 41.5* | -1.3 | 0.2 | -0.3 | -32.4 | 8.5 | -0.1 | 0.1
Nc1cccc2c1C(=O)N(C(=O)c1ccco1)C2=O | 31.6* | -0.2 | -0.5 | -1.1 | 25.9 | 4.6 | 153.9* | 177.7*
CCCCC1=CC2=C(c3ccco3)C(=O)C(C)(OC(=O)c3ccc(OC)cc3)C(=O)C2=CN1CC1CC1 (centres undefined) | -1.7 | -0.5 | 1.6 | 6.1 | -2.4 | 1.2 | . | .
